KDM5B inhibitor: KDM5B demethylase inhibition. Potency, µM (doses to about 57.7 µM), hits mostly inhibitors. Q9UGL1. KDM5B demethylase, FDH-coupled NADH fluorescence (FDH is formaldehyde dehydrogenase). 220,000 tested, 2.6% active. AID 1347165; note: potency is the fitted concentration of half-maximal effect; 0% is about no effect; nearly all actives have a fitted effect of over 70% in size
Target sequence (Q9UGL1 whole entry, looked up): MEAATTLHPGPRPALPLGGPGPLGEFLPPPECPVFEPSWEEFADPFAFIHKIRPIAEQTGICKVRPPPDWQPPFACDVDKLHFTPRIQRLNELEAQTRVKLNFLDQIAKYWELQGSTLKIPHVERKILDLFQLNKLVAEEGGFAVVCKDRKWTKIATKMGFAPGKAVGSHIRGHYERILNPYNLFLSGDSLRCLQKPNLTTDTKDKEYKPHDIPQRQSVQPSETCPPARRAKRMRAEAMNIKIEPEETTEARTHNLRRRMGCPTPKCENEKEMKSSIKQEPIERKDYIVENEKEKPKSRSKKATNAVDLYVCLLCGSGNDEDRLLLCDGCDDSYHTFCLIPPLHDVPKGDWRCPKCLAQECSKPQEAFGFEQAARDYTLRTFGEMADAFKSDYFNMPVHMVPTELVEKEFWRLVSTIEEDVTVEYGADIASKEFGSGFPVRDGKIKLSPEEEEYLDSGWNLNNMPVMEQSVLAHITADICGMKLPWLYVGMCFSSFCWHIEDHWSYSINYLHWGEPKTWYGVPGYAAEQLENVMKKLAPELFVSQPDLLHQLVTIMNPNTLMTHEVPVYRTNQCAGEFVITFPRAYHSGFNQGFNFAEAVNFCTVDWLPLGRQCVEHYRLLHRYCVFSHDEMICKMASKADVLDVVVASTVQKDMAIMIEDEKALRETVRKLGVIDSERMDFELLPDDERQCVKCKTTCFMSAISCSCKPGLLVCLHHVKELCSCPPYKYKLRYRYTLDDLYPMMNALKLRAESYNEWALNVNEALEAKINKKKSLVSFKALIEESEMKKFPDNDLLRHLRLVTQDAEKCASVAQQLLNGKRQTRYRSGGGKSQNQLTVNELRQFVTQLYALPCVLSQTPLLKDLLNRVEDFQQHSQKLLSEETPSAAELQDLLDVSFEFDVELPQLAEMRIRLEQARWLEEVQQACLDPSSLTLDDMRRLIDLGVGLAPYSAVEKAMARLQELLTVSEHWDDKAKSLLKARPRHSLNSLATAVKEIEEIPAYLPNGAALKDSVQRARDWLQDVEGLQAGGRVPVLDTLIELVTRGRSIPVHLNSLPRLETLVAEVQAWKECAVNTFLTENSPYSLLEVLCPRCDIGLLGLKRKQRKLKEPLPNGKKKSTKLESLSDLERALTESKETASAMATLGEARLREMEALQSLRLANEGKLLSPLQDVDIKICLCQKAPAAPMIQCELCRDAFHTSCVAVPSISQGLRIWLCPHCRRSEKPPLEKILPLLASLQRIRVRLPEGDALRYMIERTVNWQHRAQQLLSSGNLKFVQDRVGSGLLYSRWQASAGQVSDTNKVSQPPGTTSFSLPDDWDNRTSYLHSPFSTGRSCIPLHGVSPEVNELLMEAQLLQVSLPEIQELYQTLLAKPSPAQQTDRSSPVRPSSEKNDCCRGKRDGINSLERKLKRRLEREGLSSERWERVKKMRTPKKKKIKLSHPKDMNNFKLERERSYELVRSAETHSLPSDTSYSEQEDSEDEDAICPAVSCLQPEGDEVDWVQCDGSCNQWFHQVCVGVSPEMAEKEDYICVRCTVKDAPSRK
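Compound dilutions met 200 nM (final) KDM5BΔAP for 10 min at room temperature before substrate addition. The substrate mix held 12.5 µM H3K4me3 with cofactors 25 µM α-ketoglutarate and 50 µM Fe²⁺. NADH signal gain over 30 min defined activity.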
HEK293 viab: cell viability loss counter-screen; HEK-293-SNCA-luc viability, GF-AFC fluorescence, 24 h; Potency, µM (highest dose often 57.1 µM), inactives show at the highest dose activity change, negative = cytotoxicity, actives largely listed as cytotoxic; 150,000 tested, 0.12% active;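 note: potency is the fitted concentration of half-maximal effect; 0% = DMSO-treated cells and -100% = medium-only wells without cells; nearly all actives have a fitted effect of over 30% in size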
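HEK-293-SNCA-luc cells (1500/well) plated 24 h, then exposed 24 h to a dilution series; GF-AFC added 30 min at 37C, fluorescence 405/540 nm; normalised to medium-only and DMSO wells, Hill fit.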
IP6K1 inh: inhibitors of human IP6K1. Q92551. IP6K1 kinase, ADP-Glo luminescence, 2 h; active compounds read low. activity change, % (series mostly up to about 58 µM). 140,000 tested, 0.81% active. AID 1645851; in the data active = activity change below about -25%; note: % is set by controls: 0 for no effect and ±100 for the full control effect
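ADP-Glo luminescence measures ADP made by human IP6K1 during a 2 h RT reaction with ATP/IP6 (mix at 1.3 mM/130 uM); top library doses 57.5 and 19.1 uM final.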
SNCA expr inh: inhibitors of alpha-synuclein (SNCA) gene expression; HEK-293 SNCA-luciferase knock-in, luminescence, 24 h; Potency, µM (titrated, usually from 57.2 µM), for the others: at the top dose activity change, negative = inhibition, most hits filed as inhibitors; 140,000 tested, 0.17% active;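 note: potency is the fitted concentration of half-maximal effect; plate controls were DMSO cells for no effect and cell-free wells for full effect; nearly all actives have a fitted effect of over 45% in size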
Starred values were filed as active, the others as inactive; i = inactive; ? = inconclusive; / = no result given; [ ] = dose if it differs, or a comment. The list is not random: actives were taken first. Their share in the collection is about 2.9%. Unless noted, calls come from the whole dose curve; as a rule, active = well fitted curve in the direction sought with a large enough effect; inconclusive = small, poorly fitted or top-dose-only effect, or another doubt; inactive = no such curve, though single readings can be large; an effect the other way counts as inactive or inconclusive.

SMILES	KDM5B inhibitor	HEK293 viab	IP6K1 inh	SNCA expr inh
O=C(N[C@H]1CCN2C(=O)N(c3cccc4nsnc34)C(=O)[C@@H]2C1)c1ccnc(Cl)c1	28µM*	2%	10	16%
CC1=C[C@@H](CNC(=O)c2cnccn2)[C@H](C(C)C)C[C@H]1Cc1nc2ccc(C)cc2[nH]1	i	40µM*	0	-30%[87.6 µM]
C[C@H](C(=O)N1CCCC1)C1CC[C@@]2(C)Cc3sc(-c4ccccc4)nc3[C@@H](C)[C@@H]2[C@H]1O (some centres undefined)	32µM*	2%	-9	4.5µM*
c1coc(-c2nc3nccc(-c4ccc5c(c4)OCCCO5)n3n2)c1	28µM*	-3%	-10	?
COc1ccccc1CC(=O)NCc1nnc2ccc(-c3ccc(C)cc3)nn12	?	-8%	-3	-21%
N#Cc1cccc(NC(=O)O[C@@H]2CO[C@H]3[C@@H]2OC[C@@H]3Nc2nccc(-c3cccc(F)c3)n2)c1	6.3µM*	?	2	?
COc1ccc2cc(CN3CCCC(C#N)C3)c(-c3cccs3)nc2c1 (centres undefined)	32µM*	-6%	13	0%
CC(C)c1ccc(CC(=O)N2CCCc3ncc(C(=O)Nc4ccccc4)cc32)cc1	?	?	9	?
CC(C)NC(=O)c1nc(-c2ccsc2)c2ccccn12	112µM*	-4%[87.6 µM]	-20	-3%[87.6 µM]
COc1cc(C)ccc1OCC(=O)c1ccc2c(c1)N(CCCC(=O)NCC1CC1)C(=O)CO2	i	-27%	-5	-6%
Cc1ccc(-n2c(COCC(=O)O)nc3cccnc32)cc1	?	6%	-22	27%
CCOc1ccc(-c2cc3c(=O)n(CCNC(=O)c4ccc(C)c(C)c4)ccn3n2)cc1	18µM*	2%	-6	33%
COc1ccc(-c2cc3nc4c(c(=O)n3[nH]2)CN(C(=O)Cc2ccccc2)CC4)cc1	28µM*	11%	6	-22%
O=C(N[C@H]1CCN2C(=O)c3ccc(Cl)cc3NC(=O)[C@H]12)c1cccc(F)c1	i	-3%[87.6 µM]	4	-21%[87.6 µM]
c1cncc(CN2CCC(C3CCN(Cc4ccc[nH]4)C3)CC2)c1 (centres undefined)	14µM*	-3%	-7	0%
CCO[C@H]1C[C@@H](O)C12CCN(C(=O)c1cc3nc(C)cc(C)n3n1)CC2	28µM*	-12%	31	-23%
O=C(c1ccc2nc[nH]c2c1)N1CCCC2(C1)Nc1cccnc1NC2=NC1CCCC1 (centres undefined)	28µM*	?	-8	1%
COc1cc(F)ccc1-c1cn(C)c(=O)n2cc(CN3CCNC(=O)C3)nc12	i	11%[87.6 µM]	-9	15%[87.6 µM]
CCOCCCNC(=O)CSCc1nc(-c2ccc(OCC)cc2)oc1C	i	/	/	/
O=C(NCC1Cn2cccc2C(=O)N1Cc1ccccc1)Nc1ccccc1F (centres undefined)	i	-6%	-12	2%
COc1ccc(CN2CCC(N3C(=O)c4c(c(C)nn4-c4ccccc4)C3C3CC3)CC2)cc1 (centres undefined)	/	/	1	/
Cn1ncc2c(C(=O)NCc3cccc(Cl)c3)cc(C(C)(C)C)nc21	/	4%[87.6 µM]	-3	-32%[87.6 µM]
COc1nc2nc(CCc3ccccc3)n(C)c2cc1-c1cccc(CO)c1	35µM*	-22%[87.6 µM]	3	49%[87.6 µM]
N#Cc1cccc(-c2ccnc(N[C@H]3CO[C@H]4[C@@H]3OC[C@@H]4NC(=O)c3ccc4c(c3)OCO4)n2)c1	?	-29%	-1	-11%
Nc1ccc(C(=O)N2CCCn3nc(C(=O)Nc4ccccc4)cc3C2)cn1	i	3%	8	2%
SMILES	KDM5B inhibitor	HEK293 viab	IP6K1 inh	SNCA expr inh
Cc1ccc(Cl)cc1-n1nc(-c2c(C)nc3scc(CC(=O)NCCC(C)C)n3c2=O)cc1C	22µM*	?	6	-10%
CN(CC(=O)NC1(C#N)CCCC1)Cc1ccc(C(F)(F)F)cc1	i	/	/	/
COc1ccc(CC(=O)NCc2ccc3c(c2)CCN3C(C)=O)cc1	i	7%	31	39%
CN(C)C[C@@H]1CN(c2ncccn2)C[C@H]1NC(=O)c1ccnn1C	28µM*	-4%	7	?
CCNC(=O)N[C@H]1CO[C@H]2[C@@H]1OC[C@@H]2Nc1nccc(-c2ccc(OC)cc2)n1	28µM*	-1%[87.6 µM]	-7	-13%[87.6 µM]
O=C(c1ccc2nc(-c3ccccc3)cn2c1)N1C[C@@H]2CCC[C@H]1C2	22µM*	-19%	12	178%
COc1ccc(-c2cc(-c3ccccc3)nc3c(C)noc23)cc1OC	25µM*	6%[87.6 µM]	24	9%[87.6 µM]
Cc1ccc(C2=NC3(CCN(C(=O)c4cccc5[nH]ccc45)CC3)ON2)cc1	32µM*	-22%	-3	36%
CC1=C(c2ccccc2)S(=O)(=O)NC1=NC(C)C12CC3CC(CC(C3)C1)C2 (centres undefined)	i	/	/	/
CN1CCC2(C1)CN(CC1CC1)c1ccc(C(=O)Nc3ccccc3)cc12 (centres undefined)	?	-17%[87.6 µM]	8	90%[87.6 µM]
c1cncc(COc2cc3c(cn2)NCCN(Cc2ccsc2)C3)c1	35µM*	2%[87.6 µM]	-17	-18%[87.6 µM]
O=C(c1cc(C2CC2)[nH]n1)N1CC(F)(F)C[C@H]1c1nc(C2CC2)no1	i	3%	1	-14%
O=C(Cc1c[nH]c2ncc(-c3ccncc3)cc12)N1CCOCC1	i	2%[87.6 µM]	-3	14%[87.6 µM]
Cn1nnc2c(N3CCN(c4cccc(C(F)(F)F)c4)CC3)ncnc21	i	-2%	-5	74%
O=C(c1ccc2oc(-c3ccc(C(F)(F)F)cc3)nc2c1)N1CCOCC1	i	4%	1	47%
Cc1ccc(C(=O)N2CCC3(CC2)CN(C2CCC2)CC3CO)s1 (centres undefined)	?	-1%[12.5 µM]	27	2%
Cc1cccc(CNC(=O)c2c(C)noc2-c2cccs2)c1	28µM*	-1%	6	-2%
NC(=O)c1cccc(-c2cc(-c3cccnc3)c3cncn3c2)c1	?	-10%[87.6 µM]	294	0%[87.6 µM]
O=C1[C@H]2CN(Cc3cc(F)cc(F)c3)C[C@H]2C(=O)N1CCc1ccccc1	i	-8%	-9	-27%
Cn1nc(C(=O)OCc2nc(-c3cccc(F)c3)no2)c2ccccc21	i	/	/	/
COCC1CN(C)CC12CCN(Cc1ccc(OC)cc1)CC2 (centres undefined)	?	-2%	15	-8%
CCN1CCN(c2oc(COc3ccc(OC)cc3)nc2C#N)CC1	i	/	/	/
Cc1cc(C)cc(C(=O)NC(Cc2ccccc2)C(=O)N2CCN(c3ccccn3)CC2)c1 (centres undefined)	25µM*	-1%	10	2%
COc1ccc(-c2noc(-c3ccc(N4CCCOCC4)nc3)n2)cc1	32µM*	1%	1	73%
CC(C)C[C@@H](C=O)NC(=O)[C@H](CC(C)C)NC(=O)[C@H](CC(C)C)NC(=O)OCc1ccccc1	/	?	/	0.61µM*
SMILES	KDM5B inhibitor	HEK293 viab	IP6K1 inh	SNCA expr inh
CCC(c1cccs1)N1C(=O)[C@H]2CN(S(=O)(=O)c3ccccc3)C[C@H]2C1=O (some centres undefined)	i	4%	5	-19%
CC(C)(C)c1nc(C(=O)N2CCOCC2)n2ccncc12	89µM*	7%[87.6 µM]	3	4%[87.6 µM]
OB(O)c1cccc2c1sc1ccccc12	i	/	/	/
COc1ccc(-c2cc3c(cn2)CN(CCc2ccccc2)CCN3)cc1OC	35µM*	?	-2	88%[87.6 µM]
CC(C)NC(=O)c1nc(-c2ccsc2)c2cnccn12	40µM*	-14%[87.6 µM]	2	-24%[87.6 µM]
O=C(Nc1ccc(-c2nnc3n2CCCC3)cc1)C1CCCCC1	i	-4%	21	73%
